Screening data: PubChem, NMMLSC
MEKK2mut PB1 HTS – MEK5 binding signal on mutant MEKK2 PB1, primary screen, biochemical, multiplex bead flow cytometry, Alexa488-MEK5 | Alexa488-MEK5 binding to MEKK2 mutant | 290,000 tested, 0.35% active | AID 1530, 2009 | percent response, % at 10 µM; in the data active means percent response above about 24%, passing the limit was not always enough
MEKK3 PB1 HTS – modulators of MEKK3-MEK5 PB1 binding, primary screen, biochemical, wildtype MEKK3, multiplex bead flow cytometry, Alexa488-MEK5; Mitogen-activated protein kinase kinase kinase 3 (Homo sapiens), Q99759; bead-based flow cytometry, Alexa488-MEK5 binding to MEKK3; actives lie on both sides; 0 = blocked by unlabeled MEK5, 100 = vehicle; binding response (% of control), % at 10 µM; 290,000 tested, 1.4% active; AID 1529, 2009;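 active means binding response more than 3 SD above or below the average of its plate-row segment, actives on both sides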;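 further: Alexa488 bead fluorescence after subtracting the streptavidin-only scavenger bead signal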
Target sequence (Q99759 whole entry, looked up): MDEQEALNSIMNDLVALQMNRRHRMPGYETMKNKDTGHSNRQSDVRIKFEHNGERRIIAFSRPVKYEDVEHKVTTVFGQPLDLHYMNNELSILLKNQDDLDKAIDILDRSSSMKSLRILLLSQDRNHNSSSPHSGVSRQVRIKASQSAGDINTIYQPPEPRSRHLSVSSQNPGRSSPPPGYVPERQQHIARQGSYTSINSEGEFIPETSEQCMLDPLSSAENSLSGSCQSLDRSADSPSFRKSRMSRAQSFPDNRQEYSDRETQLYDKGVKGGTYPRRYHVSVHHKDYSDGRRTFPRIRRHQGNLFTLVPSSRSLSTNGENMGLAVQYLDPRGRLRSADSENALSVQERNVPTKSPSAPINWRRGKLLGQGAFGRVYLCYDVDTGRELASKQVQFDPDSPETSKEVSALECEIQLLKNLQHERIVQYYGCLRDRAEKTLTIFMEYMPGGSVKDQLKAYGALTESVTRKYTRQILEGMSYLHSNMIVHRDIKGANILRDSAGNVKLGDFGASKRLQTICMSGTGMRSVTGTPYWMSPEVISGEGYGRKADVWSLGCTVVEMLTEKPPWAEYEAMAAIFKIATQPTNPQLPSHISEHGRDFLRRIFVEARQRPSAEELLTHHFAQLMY
GRK2 inh – compounds blocking aptamer binding on GRK2 – biochemical, human GRK2, bead flow cytometry, HTS, primary screen; Beta-adrenergic receptor kinase 1 (Homo sapiens), P25098; FAM-aptamer displacement from GRK2; inhibition of aptamer binding, % at 10 µM; 330,000 tested, 0.59% active;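 active means inhibition of aptamer binding above 40%, roughly 3 SD of noise, on plates passing a quality check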;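 further: median bead fluorescence of bound FAM aptamer so fluorescent compounds give negative values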
MEKK2 WT-MEK5 – modulators of MEK5 binding to wildtype MEKK2, primary screen, biochemical, multiplex bead flow cytometry, Alexa488-MEK5 | Mitogen-activated protein kinase kinase kinase 2 (Homo sapiens), Q9Y2U5 | Alexa488-MEK5 binding to MEKK2 WT; actives lie on both sides | binding response (% of control), % at 10 µM | 290,000 tested, 1.1% active | AID 1531, 2009; in the data active means binding response below about 67% or above about 130%
MEKK2wt confirm – modulators of MEK5 binding to wildtype MEKK2, confirmation, biochemical, single concentration, multiplex bead flow cytometry | binding response (% of control), % at 10 µM | AID 1892, 2009 | shares compounds with MEKK3 PB1 HTS | Alexa488-MEK5 binding to MEKK2 WT; actives lie on both sides | 5,900 tested, 2.4% active; in the data active means binding response below about 16% or above about 210%; inactive means in between
MEKK2mut confirm – mutant MEKK2 PB1-MEK5 binding signal retest – biochemical, single concentration, multiplex bead flow cytometry, confirmation. percent response, % at 10 µM. Alexa488-MEK5 binding to MEKK2 mutant. AID 1893, 2009. shares compounds with MEKK3 PB1 HTS. 5,900 tested, 2% active; in the data active means percent response mostly above about 71%, no sharp cut-off; inactive means mostly below about 38%;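 further: higher means compound restores mutant binding toward wildtype level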
MEKK3-MEK5 inh – MEKK3 wild-type PB1 binding to MEK5, inhibitors, confirmation, biochemical, bead multiplex flow cytometry, single concentration, wildtype; shares compounds with MEKK3 PB1 HTS; Alexa488-MEK5 binding to MEKK3; active compounds read low; binding response (% of control), % at 10 µM; 5,900 tested, 1.8% active;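 active means binding response below 72% of control, or above a set upper limit, though filed actives all read lower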;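 further: 100% = DMSO only wells and 0% = binding blocked by excess unlabeled MEK5; lower values mean stronger disruption of MEK5 binding to MEKK3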
The depositor's hits bear a star; . = no result given; [ ] = remark or other dose. Sampled rows, rich in hits. Any-hit rate of the full collection: about 2.5%.

SMILES | MEKK2mut PB1 HTS | MEKK3 PB1 HTS | GRK2 inh | MEKK2 WT-MEK5 | MEKK2wt confirm | MEKK2mut confirm | MEKK3-MEK5 inh
CCn1cc(S(=O)(=O)NCc2ccccc2Br)cn1 | 3.0 | 97.0 | 1.0 | 98.0 | . | . | .
CCOc1ccc(NC(=O)COC(=O)C2CC2C)cc1 (stereo not drawn) | . | . | 2.0 | . | . | . | .
Cc1cccc(/C=N/c2sc3c(c2C(=O)OC(C)(C)C)CCN(C)C3)c1O | 42.0 | 112.0 | 0.0 | 141.0* | 146.0 | 25.0 | 108.0
COC(=O)C1=C(C(=O)OC)C(c2ccc(OC)c(OC)c2)c2sc(=O)[nH]c2S1 (stereo not drawn) | -17.0 | 55.0*[inhibitor] | 4.0 | 60.0*[inhibitor] | 90.0 | -8.0 | 90.0
Cc1ccc2c(CC(=O)OCc3csc(C)n3)coc2c1 | -14.0 | 3.0*[inhibitor] | 0.0 | 3.0*[inhibitor] | 109.0 | 8.0 | 109.0
COc1cc(-c2cc(C(=O)Nc3ccc(C)c(S(=O)(=O)N4CCOCC4)c3)c3ccccc3n2)cc(OC)c1OC | . | . | 1.0 | . | . | . | .
COc1ccc(C23CC4CC(CC(C4)C2)C3)cc1C(=O)NCCN(C)C | 17.0 | 104.0 | 0.0 | 140.0* | 163.0 | 37.0 | 107.0
O=C(O)c1ccc(NCc2nc3ccccc3n2CCOc2ccccc2Cl)cc1 | -9.0 | 99.0 | 2.0 | 86.0 | . | . | .
CCc1nnc(NC(=O)c2c(OC)cccc2OC)s1 | 2.0 | 99.0 | 2.0 | 96.0 | . | . | .
Cc1nn(CC2CC2)c(=O)n1-c1ccc(F)cc1 | 3.0 | 129.0* | 0.0 | 115.0 | 100.0 | 0.0 | 100.0
COc1ccc([C@@H]2[C@@H]3C(=O)N(C(C)(C)C)C(=O)[C@@H]3[C@]3(Cc4ccccc4)C(=O)N(c4ccc(C(F)(F)F)cc4)C(=O)N23)cc1 | -17.0 | 96.0 | 0.0 | 89.0 | . | . | .
CCCCN(CC)CCCNC(=O)c1cc2c(-c3ccc(OC)c(OC)c3)nn(C)c2s1 | 23.0 | 108.0 | 0.0 | 135.0* | 107.0 | 13.0 | 102.0
S=C(Nc1ccc(Br)cc1)NC1CCCCC1 | 1.0 | 151.0* | 6.0 | 116.0 | 108.0 | 6.0 | 107.0
Cc1ccc(CNC(=O)CN(C2CCCCC2)S(C)(=O)=O)cc1 | 5.0 | 67.0*[inhibitor] | 3.0 | 55.0*[inhibitor] | 102.0 | -3.0 | 102.0
Cc1csc(SCC(=O)NCc2cccc(Cl)c2)n1 | -8.0 | 98.0 | 2.0 | 96.0 | . | . | .
CCCCNC(=O)c1cc2c(-c3ccc(Cl)cc3)nn(C)c2s1 | 5.0 | 104.0 | 3.0 | 114.0 | . | . | .
C=C(C)COc1ccc(-c2n[nH]c(C)c2-c2ccc(OC)cc2)c(O)c1 | 9.0 | 83.0 | 1.0 | 121.0 | . | . | .
CCOC(=O)CSc1nnc(C)c(C)n1 | 4.0 | 105.0 | 1.0 | 104.0 | . | . | .
COc1cc(O)c(C(CCN2CCCC2)c2ccc(N(C)C)cc2)c(OC)c1 (stereo not drawn) | 8.0 | 119.0 | 0.0 | 153.0* | 129.0 | 37.0 | 106.0
CCC(=O)Nc1nc(C)c(-c2csc(Nc3ccc(S(=O)(=O)Nc4cc(C)on4)cc3)n2)s1 | -1.0 | 94.0 | . | 91.0 | . | . | .
Cc1csc(SCC(=O)NCCc2ccc(Cl)cc2Cl)n1 | -1.0 | 69.0*[inhibitor] | 0.0 | 95.0 | 100.0 | 2.0 | 101.0
Cc1cc(C(=O)NNc2ccc(Cl)cc2)no1 | -42.0 | 60.0 | 0.0 | 65.0 | . | . | .
CC(Cc1ccccc1)NC(=O)/C=C/c1ccc([N+](=O)[O-])cc1 (stereo not drawn) | 1.0 | 150.0* | 0.0 | 108.0 | 101.0 | -2.0 | 102.0
COc1ccc(N=C2S/C(=C\c3ccc(N4CCOCC4)o3)C(=O)N2CCc2c[nH]c3ccccc23)cc1 | 99.0* | 107.0 | 33.0 | 161.0* | 88.0 | -25.0 | 91.0
CCN(CC)CCCN(C(=O)c1ccccc1F)c1nc(-c2ccc(OC)cc2)cs1 | 21.0 | 104.0 | 0.0 | 156.0* | 150.0 | 27.0 | 107.0
SMILES | MEKK2mut PB1 HTS | MEKK3 PB1 HTS | GRK2 inh | MEKK2 WT-MEK5 | MEKK2wt confirm | MEKK2mut confirm | MEKK3-MEK5 inh
CCN(CC)c1ccc(/C=N/NC(=O)c2nnn(-c3nonc3N)c2C(C)C)c(O)c1 | -20.0 | 2.0*[inhibitor] | 1.0 | 1.0*[inhibitor] | 105.0 | -2.0 | 102.0
O=C(O)C(=O)Nc1ccc(NC(=O)C(c2ccccc2)c2ccccc2)cc1 | -51.0 | 2.0*[inhibitor] | 1.0 | 3.0*[inhibitor] | 99.0 | 4.0 | 103.0
O=C(Nc1ccc(Cl)cc1)Nc1ccccc1NS(=O)(=O)c1cccs1 | -3.0 | 97.0 | 0.0 | 97.0 | . | . | .
CCOC(=O)Cc1csc(NC(=S)NC(=O)c2ccc(Cl)cc2)n1 | 1.0 | 102.0 | 2.0 | 100.0 | . | . | .
CN(C(=O)CSc1nc(-c2ccccc2)c(-c2ccccc2)o1)C1CCS(=O)(=O)C1 (stereo not drawn) | -3.0 | 91.0 | 0.0 | 94.0 | . | . | .
CC(C)c1ccccc1NC(=O)COc1ccc2c(=O)c(Oc3ccc4ccccc4c3)coc2c1 | 0.0 | 184.0* | 2.0 | 104.0 | 101.0 | 0.0 | 101.0
Clc1cccc(-c2cc3nc4c(c(N5CCN(c6cnccn6)CC5)n3n2)CCCC4)c1 | 6.0 | 107.0 | 0.0 | 90.0 | . | . | .
OCCOCCOc1ccc(-c2nn[nH]n2)cc1 | -1.0 | 74.0*[inhibitor] | 0.0 | 97.0 | 101.0 | 1.0 | 94.0
COC(=O)C1=NN(C(C)=O)C2(CC(=O)N(c3cccc(C)c3)C2=O)C1 (stereo not drawn) | 1.0 | 116.0 | 2.0 | 108.0 | . | . | .
COC(=O)CN1C(=O)C(C)(C)Oc2ccc(C(=O)Nc3ccccc3F)cc21 | 8.0 | 103.0 | 0.0 | 103.0 | . | . | .
Cc1ccc(CN2C(=O)N/C(=C\c3cccn3-c3cccc(C(=O)O)c3)C2=O)cc1 | . | . | 23.0 | . | . | . | .
O=[N+]([O-])c1cccc(-c2cc3cccc[n+]3cc2-c2cccc([N+](=O)[O-])c2)c1 | 4.0 | 101.0 | 0.0 | 102.0 | . | . | .
CCOc1cc(N2CCCC2)ccc1[N+](=O)[O-] | 2.0 | 133.0* | 0.0 | 107.0 | 101.0 | -6.0 | 103.0
CCS(=O)(=O)Nc1cccc(C2=NN(S(C)(=O)=O)C(c3ccccc3)C2)c1 (stereo not drawn) | 54.0* | 18.0*[inhibitor] | 0.0 | 86.0 | 72.0 | -19.0 | 73.0
Cc1nn(-c2ccccc2)c(C)c1NC(=O)COC(=O)/C=C/c1ccccc1 | . | . | 2.0 | . | . | . | .
Cc1cc(OCC(O)CN2CCN(c3ccccn3)CC2)cc(C)c1Cl (stereo not drawn) | 10.0 | 105.0 | 0.0 | 118.0 | . | . | .
O=C(/C=C/c1cccc([N+](=O)[O-])c1)NCCSCc1ccc(Cl)cc1Cl | 1.0 | 130.0* | 3.0 | 113.0 | 121.0 | 5.0 | 101.0
COc1ccc(C(CC(=O)N2CCOCC2)c2c(O)cc(OC)cc2OC)cc1 (stereo not drawn) | 0.0 | 133.0* | 4.0 | 165.0* | 102.0 | 4.0 | 96.0
